# Source: PubChem BioAssay (Tox21)
# “And” between values parts separate entries of the source, which are not always exact repeats. Equal values may be shown once. Results filed as inconclusive are left out. The source made the active and inactive calls. Calls follow the shape of the dose curve; as a rule, active = well fitted activation curve with a large enough effect in the repeat runs; inconclusive = weak or mixed curves; inactive = no such curve, though single readings can be large or run the other way.
# Molecular target: Nuclear receptor subfamily 1 group I member 2 (Rattus norvegicus) (UniProt Q9R1A7)
# Sequence (Q9R1A7 whole entry, looked up): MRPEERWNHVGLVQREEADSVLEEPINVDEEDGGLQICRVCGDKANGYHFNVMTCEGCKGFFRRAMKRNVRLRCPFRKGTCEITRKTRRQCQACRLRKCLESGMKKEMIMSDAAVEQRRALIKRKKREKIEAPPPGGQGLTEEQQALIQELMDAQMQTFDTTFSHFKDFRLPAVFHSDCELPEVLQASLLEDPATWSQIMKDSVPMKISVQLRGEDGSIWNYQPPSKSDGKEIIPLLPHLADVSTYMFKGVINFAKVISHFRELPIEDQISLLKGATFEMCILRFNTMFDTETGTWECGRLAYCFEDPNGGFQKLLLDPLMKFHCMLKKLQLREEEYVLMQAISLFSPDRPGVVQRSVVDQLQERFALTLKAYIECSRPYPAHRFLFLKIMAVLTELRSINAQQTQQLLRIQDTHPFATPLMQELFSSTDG
# Experiment: Rat pregnane X receptor (rPXR) activation by small molecules, qHTS assay (AID 1346983); also: nearly all actives have a fitted effect of over 20% in size
# Details: rPXR luciferase reporter cells, One-Glo luminescence, 24 h; max activation: stronger effect = higher value
# Method in brief: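 Cell-based rPXR luciferase reporter assay, 2,000 cells per well, rested 5hr at 37 C before compound addition in DMSO, then 24 hr at 37 C. One-Glo reagent was added and luminescence read after 30 min at room temperature.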
# % is scaled to controls: 0 for no effect and ±100 for the full control effect.
row,SMILES,max activation
1,C[Se]CCC(N)C(=O)O (centres undefined),-0.898% (inactive)
2,O=C(CCCN1CCC(C(=O)c2ccc(F)cc2)CC1)c1ccc(F)cc1,4% (inactive)
3,CNC(=O)c1c(I)c(C(=O)NCC(=O)Nc2c(I)c(C(=O)O)c(I)c(C(=O)NCCO)c2I)c(I)c(N(C)C(C)=O)c1I,-3.62% (inactive)
4,CN1CCCC(CN2c3ccccc3Sc3ccccc32)C1 (centres undefined),-5.65% (inactive)
5,CC(=O)Nc1ccc(NC(=S)NC(=O)c2ccc(C(C)(C)C)cc2)cc1,-2.69% (inactive)
6,Cc1cc(/C=C/c2ccc3cc(N(C)C)ccc3[n+]2C)c(C)n1-c1ccccc1,-14% (inactive)
7,C[C@]12CC[C@@H]3c4ccc(O)cc4CC[C@H]3[C@@H]1CC[C@@H]2OP(=O)(O)O,0.522% (inactive)
8,CC1(C)[C@@H]2CC[C@@]1(C)[C@H](OC(=O)CSC#N)C2,7.49% (inactive)
9,COCC(=O)Nc1cc(Sc2ccccc2)ccc1N=C(NC(=O)OC)NC(=O)OC,86.6% (inactive)
10,CN(C)CC/C=C1/c2ccccc2CSc2ccccc21,-3.65% (inactive)
11,CN1[C@@H]2CC[C@H]1CC(OC(c1ccccc1)c1ccccc1)C2 (some centres undefined),-1.01% (inactive) and 0.643% (inactive) and -2.69% (inactive)
12,CCN(CC)Cc1cc(Nc2ccnc3cc(Cl)ccc23)ccc1O,-2.52% (inactive)
13,O=C1CSC2(CCN(CCCN3c4ccccc4Sc4ccc(Cl)cc43)CC2)N1,2.22% (inactive)
14,CC(=O)c1ccc2c(c1)N(CCCN1CCN(CCO)CC1)c1ccccc1S2,-12.2% (inactive)
